# U2OS ROS induce: inducers of reactive oxygen species in cancer cells; U2OS ROS induction, H2DCF-DA fluorescence; ROS induction (% of piperlongumine), % at 10 µM; 46,000 tested, 2% active; AID 624156; in the data active = ROS induction above about 79%, passing the limit was not always enough;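 note: 0% = DMSO vehicle median and 100% = reference compound median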
# YB-1 expr inh: YB-1 expression inhibition. U2OS, qRT-PCR YB-1 vs CDIP delta delta Cp, 16 h; stronger effect = higher value; zero = DMSO, each unit about twofold. delta delta Cp (YB-1 minus CDIP) (concentration not given with the values). 30,000 tested, 0.37% active. AID 434959;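 active = delta delta Cp rounded down to an integer at or above 3, about 3 SD of DMSO wells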;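 note: higher means less YB-1 transcript or more CDIP transcript relative to DMSO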
# Starred values were filed as active, the others as inactive; ? = inconclusive; . = no result shown. Sampled rows, rich in hits. Any-hit rate of the full collection: about 2.1%.
SMILES,U2OS ROS induce,YB-1 expr inh
C[C@H]1CN([C@@H](C)CO)C(=O)c2cc(NC(=O)Nc3ccc4c(c3)OCO4)ccc2O[C@@H]1CN(C)Cc1ccc(C(F)(F)F)cc1,94.2*,0.0611
c1ccc(-c2nnc(N3CCc4ccccc43)nc2-c2ccccc2)cc1,102.7*,-0.355
COC(=O)/C=C1/C(=O)N/C(=N\c2nc(C)cc(C)n2)N1c1cccc(C)c1,102.8*,-0.126
C[C@H](CO)N1C[C@H](C)[C@H](CN(C)CC2CC2)Oc2ccc(NC(=O)C3CC3)cc2C1=O,1.9,0.149
CC(=O)Nc1ccc(S(=O)(=O)NC(C)C)cc1,-6.8,.
CCN1C(=O)CCS(=O)(=O)c2ccccc21,-12.7,.
N#CCSc1nc2c(sc3ccccc32)c(=O)n1CCCN1CCOCC1,40.7,.
COc1ccc(-n2nnc3c(SCC(=O)Nc4cccc(C(F)(F)F)c4)ncnc32)cc1,261.3*,.
C[C@H](CO)N1C[C@H](C)[C@H](CN(C)Cc2ccc(Cl)c(Cl)c2)Oc2ccc(NC(=O)CCCCCC(=O)Nc3ccccc3N)cc2C1=O,29.2,0.153
O=C(O)CC1(CC2=NS(=O)(=O)c3ccccc3N2)CCCC1,-0.4,.
S=C(Nc1ccccc1)N1CCN(c2ccc3nnc(-c4ccccc4)n3n2)CC1,239.6*,.
CCc1ccc(NC(=O)c2cc3c(=O)oc4ccccc4c3s2)cc1,-28.3,.
COc1ccc([Si](C)(C)[C@@H]2[C@@H](CCO)O[C@]3(C(=O)N(Cc4cccc(N5CCOC5=O)c4)c4ccccc43)[C@H]2C)cc1,100.9*,-0.31
Cc1cc(C(=O)Nc2cccc3c2O[C@@H](CN(C)Cc2ccc(-c4ccccc4)cc2)[C@H](C)CN([C@@H](C)CO)C3=O)n(C)n1,?,-0.308
CCCCn1c(SCC(=O)NCc2ccccc2)nc2c(sc3ccccc32)c1=O,2.6,.
Nc1cc(=O)nc(SCC(=O)Nc2ccc(Cl)cn2)n1-c1ccccc1,-17.0,.
C=CCNC(=O)c1cc2c(=O)n3ccccc3nc2n(CCC)c1=N,55.6,.
C[C@H](CO)N1C[C@H](C)[C@H](CN(C)Cc2ccc(Oc3ccccc3)cc2)Oc2ccc(NC(=O)Cc3cn(C)c4ccccc34)cc2CC1=O,5.0,-0.0802
CCCOc1c(-c2ccc3ccccc3n2)cnc2ccccc12,-1.4,.
COc1ccc([Si](C)(C)[C@H]2[C@H](CCO)O[C@@]3(C(=O)N(Cc4ccccc4)c4ccc(N5CCOC5=O)cc43)[C@@H]2C)cc1,35.9,0.0274
C[C@H](CO)N1C[C@H](C)[C@H](CN(C)C(=O)Nc2ccc(F)cc2)Oc2c(NC(=O)Nc3ccccc3)cccc2C1=O,-2.8,-0.389
O=C(Cc1ccccc1)Nn1c(SCC(=O)c2ccccc2)nc2ccccc2c1=O,0.8,.
COc1ccc(OC)c(C(=O)CC2(O)C(=O)Nc3ccccc32)c1 (stereo unspecified),-2.7,.
Fc1ccc(Nc2nc(Nc3ccc(F)cc3)nc(N3CCCCC3)n2)cc1,24.1,.
Cc1ccc(S(=O)(=O)CCSc2sc(C#N)c3c2C(=O)CC(C)(C)C3)cc1,124.8*,0.079
SMILES,U2OS ROS induce,YB-1 expr inh
C[C@H](CO)N1C[C@H](C)[C@@H](CN(C)C(=O)Nc2ccc(C(F)(F)F)cc2)Oc2ccc(NC(=O)C3CC3)cc2C1=O,18.1,3.34*
CCCCN(Cc1ccco1)C(=O)c1cc2c(s1)-c1ccccc1OC2,31.0,.
O=C(O)c1ccccc1C(=O)NCC1CCCO1 (stereo unspecified),2.8,.
O=C(NCc1ccco1)c1cnn2c(C(F)F)cc(-c3ccccc3)nc12,192.9*,.
CCOC(=O)c1cnc(N2CCOCC2)nc1N,28.9,-0.178
COc1cc2c(cc1OC)CN(C(=O)[C@@H]1[C@H]3C(=O)O[C@H](c4ccccc4)[C@H](c4ccccc4)N3[C@H](c3ccc(O)cc3)[C@@]13C(=O)Nc1ccccc13)CC2,48.1,0.261
CNC(=O)c1c(-c2ccccc2)c2cc(OC)ccc2n1CCN(C)C,-10.2,.
CCOc1cc(/C=C2\SC(=O)N(Cc3ccc(F)cc3)C2=O)ccc1O,9.6,.
CC(C(=O)O)c1ccc(C(=O)c2cccs2)cc1 (stereo unspecified),-19.1,6.85*
C[C@H]1CN([C@@H](C)CO)C(=O)Cc2cc(NS(=O)(=O)c3cn(C)cn3)ccc2O[C@H]1CN(C)Cc1ccc(Oc2ccccc2)cc1,88.6*,0.0687
CC(=O)N1Cc2ccccc2C[C@@]2(N=C(c3ccc(OCCCO)cc3)O[C@H]2c2ccccc2)C1=O,78.7*,0.0195
C[C@H](CO)N1C[C@H](C)[C@H](CN(C)C(=O)Nc2cccc3ccccc23)Oc2ncc(-c3ccc(F)cc3)cc2C1=O,2.9,0.34
O=C(CSc1nnnn1-c1ccccc1)Nc1cc(Cl)ccc1C(=O)O,153.7*,.
CCOC(=O)N1CCC(n2c(SCC(=O)Nc3ccc(C)cc3)nc3ccccc3c2=O)CC1,25.4,.
C[C@@H]1CCCCO[C@@H](CN(C)S(=O)(=O)c2ccccc2)[C@@H](C)CN([C@H](C)CO)C(=O)c2cc(NC(=O)Nc3ccc(C(F)(F)F)cc3)ccc2O1,182.7*,-0.445
CCOC(=O)c1ccc(Nc2c(C(=O)OCC)cnc3ccccc23)cc1,98.6*,.
COc1cc2c(cc1OC)CN(C(=O)[C@H]1[C@@H]3C(=O)O[C@@H](c4ccccc4)[C@@H](c4ccccc4)N3[C@@H](c3ccccc3OCCO)[C@]13C(=O)Nc1ccc(C#CCCO)cc13)CC2,120.1*,-0.562
CC(C)NC(=O)N(C)C[C@H]1Oc2c(NS(=O)(=O)c3cn(C)cn3)cccc2C(=O)N([C@H](C)CO)C[C@@H]1C,?,-0.507
CCOC(=O)c1cnc2c(ccc3ccccc32)c1NCC(C)C,15.1,.
CCN(CC(=O)Nc1ccc(C)c(C)c1)S(=O)(=O)c1ccc(C)cc1,-2.5,.
CCCCC1=NN(C(=O)C2CC2)C(O)(C(F)(F)F)C1 (stereo unspecified),-14.6,.
COCCOC(=O)N1C(=O)[C@@]2(c3ccccc31)[C@H](c1ccccc1OCCO)N1[C@H](c3ccccc3)[C@H](c3ccccc3)OC(=O)[C@H]1[C@@H]2C(=O)N1CCCCCCC1,103.4*,-0.305
COc1ccc(CN(C)C[C@H]2Oc3ccc(NS(=O)(=O)c4ccc(Cl)cc4)cc3C(=O)N([C@@H](C)CO)C[C@@H]2C)cc1,35.0,0.246
CCCC1(C(=O)OCC)CC(CSC(=N)N)OC1=O (stereo unspecified),-9.5,.
O=C(Nc1ccccc1)OCC#Cc1ccc(-c2ccccn2)s1,-5.1,.
SMILES,U2OS ROS induce,YB-1 expr inh
Cc1c(C(=O)Nc2ccc3ccccc3c2)oc2ccccc12,-0.1,.
CN(C)c1ccc(/C=C2/C(=O)Nc3ccccc32)cc1,9.2,-0.299
C[C@H]1CN([C@@H](C)CO)C(=O)c2cc(NS(=O)(=O)c3ccccc3)ccc2O[C@H]1CN(C)Cc1ccc(C(F)(F)F)cc1,4.8,-0.0606
C[C@@H]1CN([C@H](C)CO)C(=O)Cc2cc(NC(=O)C3CCCCC3)ccc2O[C@H]1CN(C)CC1CC1,95.3*,0.313
Cc1onc(-c2ccccc2)c1CNC(=O)C1CCC1,7.0,.
COc1cc2c(cc1OC)CN(C(=O)[C@H]1[C@@H]3C(=O)O[C@@H](c4ccccc4)[C@@H](c4ccccc4)N3[C@@H](c3ccccc3OCCO)[C@]13C(=O)Nc1ccc(C#CC4=CCCCC4)cc13)CC2,86.7*,-0.259
COc1ccccc1NC(=O)Cn1cnc2c(cnn2C(C)(C)C)c1=O,-2.0,.
CC(=O)Oc1ccc2occ(C(=O)c3ccc(Br)s3)c2c1,29.9,0.0255
C[C@@H]1CN([C@H](C)CO)C(=O)Cc2cc(NC(=O)Cc3cn(C)c4ccccc34)ccc2O[C@@H]1CN(C)CC1CC1,123.8*,-0.349
COc1ccc(CN2C(=O)[C@@H]3[C@H]4C(=O)O[C@H](c5ccccc5)[C@@H](C)N(C)C(=O)CC/C=C/[C@H]4O[C@@]34C=CCN(Cc3ccccc3)C(=O)[C@@H]24)cc1,121.9*,0.0045
O=C1O[C@H](c2ccccc2)[C@H](c2ccccc2)N2[C@H]1[C@@H](C(=O)N1CCCCCCC1)[C@]1(C(=O)Nc3ccccc31)[C@H]2c1ccccc1OCCO,48.3,-0.387
C[C@H](CO)N1C[C@H](C)[C@H](CN(C)Cc2ccc(Oc3ccccc3)cc2)Oc2c(NC(=O)c3nc4ccccc4s3)cccc2C1=O,48.0,0.251
CC(C)Cc1ccc(C(C)C(=O)O)cc1 (stereo unspecified),-11.3,0.304
C[C@H](CO)N1C[C@H](C)[C@H](CN(C)Cc2ccccc2)Oc2ncc(-c3cc4ccccc4o3)cc2C1=O,62.0,0.153
